Screening data: PubChem BioAssay, several laboratories
Rows were chosen to be rich in hits. Some 4.4% of all compounds tested hit in one or more screens of this group.
tim23-1 inh = inhibits growth of tim23-1 mutant yeast; S. cerevisiae tim23-1 growth, BacTiter-Glo luminescence, 24 h; inhibition, % at 20 µM; hit rate 1.3% among 330,000;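 active = growth inhibition of the mutant yeast at or above 50%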;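 note: temperature-sensitive mutant grown at 25 °C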
PfHsp90 set2 = growth inhibition of yeast expressing Plasmodium Hsp90; S. cerevisiae expressing PfHsp90, BacTiter-Glo ATP, 48 h; yeast lacking PDR1 and PDR3 efflux regulators; inhibition, % at 9.4 µM; hit rate 0.32% among 310,000;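 active = every replicate shows inhibition above about 80%, whatever the replicate mean, limit read from the data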
tim10-1 inh = growth inhibitors of tim10-1 mutant yeast; hit rate 2.2% among 330,000; S. cerevisiae tim10-1 ts strain growth, BacTiter-Glo, 24 h; inhibition, % at 20 µM; AID 463190;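 active = inhibition of at least 40%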;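 note: mutant grown at 25 °C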
TIM10 inh = growth inhibitors of TIM10 yeast strain; S. cerevisiae TIM10 strain growth, BacTiter-Glo luminescence, 24 h; inhibition, % at 10 µM; hit rate 1.4% among 330,000;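 active = inhibition of 40% or more at the single tested concentration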;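 note: wild-type TIM10 isogenic control strain grown at permissive 25 °C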
SKKanGAS inh = SKKanGAS growth inhibition | AID 1662 | S. pyogenes SKKanGAS, kanamycin growth, BacTiter-Glo, 6 h | inhibition, % at 7.5 µM | hit rate 1.3% among 300,000;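 active = mean replicate score, as percent of positive control median, at least 50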;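 note: strain carries kanamycin resistance gene driven by streptokinase promoter and grows in 40 µg/ml kanamycin; loss of luminescence reflects streptokinase promoter inhibition or plain growth inhibition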
tim10-1 confirm = confirmation of tim10-1 mutant yeast growth inhibitors | S. cerevisiae tim10-1 ts strain growth, BacTiter-Glo, 24 h | inhibition, % at 20 µM | shares compounds with tim10-1 inh | hit rate 56% among 7,400;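 active = inhibition of yeast growth at or above a set limit in either of two repeat tests at 20 µM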;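 note: tim10-1 mutant grown at permissive 25 °C to find synthetic lethal compounds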
tim10 confirm = TIM10 yeast growth inhibition, confirmed. shares compounds with TIM10 inh. S. cerevisiae tim10 strain growth, BacTiter-Glo luminescence, 24 h. inhibition, % at 10 µM. hit rate 63% among 4,600;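 active = inhibition of yeast growth at or above a set limit in either of two replicates at 10 µM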; note: this counterscreen used the strain with wild-type TIM10
tim23-1 conf = tim23-1 yeast growth inhibition, confirmed | shares compounds with tim23-1 inh | S. cerevisiae tim23-1 growth, BacTiter-Glo luminescence, 24 h | inhibition, % at 20 µM | hit rate 83% among 4,400 | AID 463218;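 active = inhibition above about 39% in either of two replicate wells at 20 µM, limit read from the data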;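 note: temperature-sensitive tim23-1 mutant grown at 25 °C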
Hits are given with their value; 0 = inactive; - = no result shown.

SMILES | tim23-1 inh | PfHsp90 set2 | tim10-1 inh | TIM10 inh | SKKanGAS inh | tim10-1 confirm | tim10 confirm | tim23-1 conf
COc1ccc(-c2nnc(SCC(=O)Oc3ccc(C)cc3)o2)cc1 | 53.3 | 105.1 | 90.7 | 88.8 | 0 | 83.7 | 91.2 | 58.2
O=C(CCc1ccccc1)NNC(=O)c1ccncc1 | 0 | 0 | 0 | 0 | - | - | - | -
CC1C(=O)CC(c2ccccc2)N(C)C1c1ccccc1 (stereo unspecified) | 0 | 0 | 0 | 0 | 0 | - | - | -
Cc1[nH]n(-c2ccccc2)c(=O)c1C(C[N+](=O)[O-])c1ccc(F)cc1 (stereo unspecified) | 83 | 0 | 60 | 48 | 0 | 41 | 0 | 64
Cc1ccc(C)c(N2CCN(C(=O)c3ccc4nsnc4c3)CC2)c1 | 61 | 0 | 57 | 0 | 0 | 0 | - | 47
O=C(Nc1ccc(OCC(=O)N2CCC(Cc3ccccc3)CC2)cc1)c1ccco1 | 72 | 0 | 59 | 68 | 0 | 60 | 43 | 79
N#C/C(=C/c1ccncc1)c1nc2ccccc2s1 | 80 | 0 | 60 | 70 | 0 | 40 | 67 | 79
C=C(C(=O)c1ccccc1)C(CC(=O)c1ccccc1)c1ccccc1 (stereo unspecified) | 56 | 0 | 59 | 58 | 0 | 51 | 0 | 56
COc1ccc(C(=O)O/N=C(\N)c2ccc(OC)c(OC)c2)cc1 | 53 | 0 | 73 | 49 | 0 | 78 | 40 | 64
CCC(=O)NC(c1ccco1)c1cc(Cl)c2ccccc2c1O (stereo unspecified) | 0 | 0 | 0 | 0 | - | - | - | -
O=C(Nc1ccccc1C(=O)N/N=C/c1ccncc1)c1ccccc1 | 77 | 0 | 68 | 62 | 0 | 68 | 36 | 70
COC(=O)C1=C(C)N(Cc2ccco2)C(=O)/C1=C\c1ccc([N+](=O)[O-])cc1 | 63.8 | 0 | 62.4 | 65.5 | 0 | 77.4 | 73.7 | 57.4
O=C1C2C3C=CC(C4CC34)C2C(=O)N1/N=C/c1ccc([N+](=O)[O-])o1 (stereo unspecified) | 76 | 0 | 67 | 45 | 0 | 55 | 46 | 74
S=C(NCc1ccco1)Nc1ccc(Oc2ccc(Cl)cc2)cc1 | 63 | 0 | 46 | 0 | 0 | 60 | - | 76
CC(=O)Nc1ccc(Oc2nc(-c3cccnc3)nc3sc4c(c23)CCCC4)cc1 | 0 | 0 | 0 | 0 | 0 | - | - | -
O=c1c(O)c(-c2cccs2)oc2ccc(Cl)cc12 | 53 | 0 | 42 | 72 | 66 | 32 | 59 | 66
COc1ccc(Nc2nc(N)nc(C(F)(F)F)n2)c(OC)c1 | 0 | 0 | 0 | 0 | 0 | - | - | -
O=C1CSC(c2ccc(Cl)cc2Cl)N1c1ccccn1 (stereo unspecified) | 0 | 0 | 0 | 0 | 0 | - | - | -
C=CCOC(=O)C(C#N)c1nc2ccccc2nc1N1CCN(Cc2ccccc2)CC1 (stereo unspecified) | 50 | 0 | 47 | 0 | - | 36 | - | 43
CSc1nc2ccccc2cc1/C=C(\C#N)c1ccccc1 | 0 | 0 | 0 | 0 | 0 | - | - | -
N/C(Cc1ccc([N+](=O)[O-])cc1)=N\OC(=O)COc1cccc2ccccc12 | 60 | 0 | 64 | 76 | 0 | 73 | 72 | 91
CC(C)(C)OC(=O)NCc1n[nH]c(=S)n1C1CC1 | 0 | 0 | 0 | 0 | 0 | - | - | -
O=c1[nH]cnc2c1c(-c1ccccc1)cn2-c1cccc(Cl)c1 | 60 | 0 | 46 | 0 | 0 | 36 | - | 38
Cc1cc(-c2n[nH]c(=S)n2/N=C/C(Cl)=C/c2ccccc2)n[nH]1 | 54 | 0 | 51 | 54 | 0 | 47 | 0 | 48
COc1ccc(-n2cnc3cc(NCc4ccccn4)ccc32)cc1 | 0 | 0 | 0 | 0 | 0 | - | - | -
SMILES | tim23-1 inh | PfHsp90 set2 | tim10-1 inh | TIM10 inh | SKKanGAS inh | tim10-1 confirm | tim10 confirm | tim23-1 conf
O=[N+]([O-])c1ccc(N=Nc2ncc[nH]2)cc1 | 52 | 0 | 45 | 44 | 0 | 0 | 33 | 0
O=C(Nc1nnc(-c2ccccc2Cl)o1)c1ccco1 | 0 | 0 | 0 | 0 | 0 | - | - | -
CCN(CC)CCOc1cc2c(nn1)Oc1ccccc1N2C | 0 | 0 | 0 | 0 | 0 | - | - | -
Cc1ccc(-c2nnc(C)c(N3CCCC3)n2)cc1 | 54 | 0 | 42 | 0 | 0 | 0 | - | 69
COc1ccc(CCNC(=O)Cn2ccc3c(OC)cccc3c2=O)cc1OC | 0 | 0 | 0 | 0 | 0 | - | - | -
CN(CC(=O)NC(=O)NC1CCCCC1)CC(=O)Nc1ccc(OC(F)(F)F)cc1 | 0 | 0 | 0 | 0 | - | - | - | -
CC(C)Cn1c(N)c(C(=O)CSc2ccccc2)c(=O)n(C)c1=O | - | 0 | - | - | 0 | - | - | -
COc1cccc(C(=O)Nc2ccc(Cl)c(C(F)(F)F)c2)c1 | 68 | 0 | 64 | 61 | 0 | 57 | 50 | 75
O=[N+]([O-])c1cccc(/C=N/n2c(C3CCCCC3)n[nH]c2=S)c1 | 0 | 0 | 0 | 0 | 0 | - | - | -
COc1ccc(-n2cnc3cc(NCc4cccs4)ccc32)cc1 | 58 | 0 | 40 | 0 | 0 | 0 | - | 41
O=C(CN(c1ccccc1F)S(=O)(=O)c1ccccc1)NC1CCCCCC1 | 0 | 0 | 0 | 0 | 0 | - | - | -
O=C1CC(N2CCN(c3ccc(O)cc3)CC2)C(=O)N1c1ccc2c(c1)OCO2 (stereo unspecified) | 0 | 0 | 0 | 0 | 0 | - | - | -
Cc1ccc(S(=O)(=O)NN2C(=O)/C(=C/c3cccc(F)c3)SC2=S)cc1 | 71 | 0 | 47 | 40 | 0 | 0 | 40 | 0
CC1(C)Cc2cccc(OCC(=O)Nc3cc(S(C)(=O)=O)ccc3Cl)c2O1 | 0 | - | 0 | 0 | - | - | - | -
CCC/C(=C1/c2ccccc2C(=O)N1c1ccccc1)c1ccc2[nH]ccc2c1 | 0 | 0 | 0 | 0 | - | - | - | -
CCOc1ccccc1N1CCN(C(=O)c2ccncc2)CC1 | 0 | 0 | 0 | 0 | 0 | - | - | -
O=C(N/N=C\c1ccc([N+](=O)[O-])s1)c1cncc(Br)c1 | 69 | 0 | 45 | 55 | 0 | 35 | 51 | 69
CC[C@@]1(C(=O)OC)N[C@H](CN(C)C(=O)COC)[C@@H]2C(=O)N(Cc3ccccc3)C(=O)[C@@H]21 | 0 | 0 | 0 | 0 | - | - | - | -
NC(=O)c1ccc[n+]([C@H]2O[C@@H](COP(=O)([O-])OP(=O)(O)OC[C@H]3O[C@@H](n4cnc5c(N)ncnc54)[C@H](O)[C@@H]3O)[C@H](O)[C@@H]2O)c1 | 71 | 88 | 78 | 59 | - | 75 | 45 | 78
CSc1nc2ccc(NS(=O)(=O)c3ccc(Cl)s3)cc2s1 | 58 | 0 | 44 | 47 | 0 | 32 | 44 | 78
CC1(C(=O)Nc2nnc(SCc3ccccc3)s2)Cc2ccccc2C(=O)O1 (stereo unspecified) | 52 | - | 47 | 0 | 0 | 50 | - | 42
